We go through 16 sequences from the supplement of paper PMC6555819.

Common to all, as to experiment: PBM binding z-score (relative to random genomic background probes); higher = stronger binding; sequences stand for … in GC…GCGATTGACAGCGTAGAATGAAGG
Test [1] concerns RARb homodimer (NR concentration 270 nM). A digest of the protocol:
(§1)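 Custom Agilent 4×180K protein-binding microarrays carried double-stranded probes. Their 34-nt variable regions held direct-repeat seeds, single-nucleotide variants, half-site ablations and random human genomic background sequences. Arrays were incubated 1 h with ligand-free nuclear receptor dimers in PBS pH 7.4, 2% milk, 0.02% Triton X-100, 1 mM DTT, 0.2 mg/mL BSA and 0.4 mg/ml salmon testes DNA. Antibodies against each partner (one per run) detected binding, and scanned fluorescence was regression-normalized. Binding z-scores use random background probes as reference.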

The test system of test [2] is RARg:RXRa (NR concentration 270 nM, RXRa partner concentration 90 nM). A digest of the protocol:
as §1

Test [3] deals with RARg homodimer (NR concentration 270 nM). The essentials:
as §1

In test [4] the test system is RXRa DBDmut IVT, anti-RXR (DBD mutation: RXRa K156A/R161A, NR concentration 90 nM). The essentials:
as §1

Test [5] concerns RXRa homodimer (NR concentration 180 nM). The essentials:
as §1

Test [6] deals with THRa:RXRa (NR concentration 90 nM, RXRa partner concentration 90 nM). The essentials: as §1
Test [7] concerns THRa homodimer (NR concentration 90 nM). The essentials: as §1
The subject of test [8] is VDR:RXRa (NR concentration 270 nM, RXRa partner concentration 90 nM). A digest of the protocol: as §1
Test [9] relates to VDR homodimer (NR concentration 270 nM). The essentials: as §1

As to TGAATGAGGTTAAGGATCAGGGAACGTGGCGTCG, the PBM binding z-score in [1] is 0.892; in test [2], 1.97; in [3] it was 1.38; in [4] it was 0.394; in test [5], 2.62; in test [6], 2.49. Besides, the PBM binding z-score in test [7] is 0.88; in test [8], 0.99; in test [9], 0.15.
Consider CAAACTAGGTCACCGGAAGGTCTAAGTCCGCATG, for which the PBM binding z-score in test [1] is 4.28; in test [2], 5.48; in test [3], 5.56; in test [4] it was 1.58; in [5], 3.87; in test [6], 3.88. For the same sequence, the PBM binding z-score came to 2.22 in test [7], 3.1 in test [8] and 1.68 in test [9].
For GTACCAAGGTGAATAGGTCGTTGGTGAGTAGGCG, the PBM binding z-score was 1.93 in [1]; 2.86 in test [2]; 1.13 in test [3]; -0.312 in test [4]; 1.99 in test [5]; 1.71 in test [6]. In addition, the results for the PBM binding z-score in test [7], in test [8] and in test [9] were 0.526, 0.678 and 0.359, respectively.
With GATACAGGGTCAGCTAGAGGCCAGATTATGGAAA, the PBM binding z-score in test [1] turned out to be 3.59; in test [2], 6.4; in [3] it was 4.49; in [4] it was 1.25; in [5], 4.05; in test [6] it was 3.2. The PBM binding z-score is 0.619 in test [7], 3.57 in test [8] and 0.715 in test [9].
ATAGACAGGTGATGAAGGTAACTCAGGCTATCAT: the PBM binding z-score was 0.392 in [1]; 0.0804 in test [2]; 0.356 in [3]; -0.779 in test [4]; 0.265 in test [5]; 0.901 in [6]. Also, the PBM binding z-score was 0.156 in [7], 0.166 in [8] and -0.14 in test [9].
With GTACCAAGTTGAATAGGTCGTTGATGAGTAGGCG, the PBM binding z-score in test [1] was 0.758; in [2], 0.982; in test [3], 0.525; in test [4], 0.103; in test [5], 0.719; in test [6], 0.151. Besides, the results for the PBM binding z-score in test [7], in [8] and in [9] were -0.492, 0.387 and 0.477, respectively.
With CCTTACGGGTCACGAGGTTATAGCTCGACGAGCG, the PBM binding z-score in test [1] was 3.93; in [2], 6.04; in [3], 5.15; in test [4] it was 1.74; in [5], 6.98; in [6], 3.73. The PBM binding z-score in test [7] stood at 0.989; in [8], 5.07; in [9], 1.76.
For CGAACTAGTTCATTGACAGGACAGTGAATAGTAA, the PBM binding z-score in test [1] is 0.576; in [2] it was 1.79; in test [3] it was 1.11; in test [4], 3; in test [5] it was 0.234; in test [6], 0.837. Also, the PBM binding z-score is -0.237 in [7], 1.26 in test [8] and 2.01 in test [9].
For the sequence AGTCAAAGTTTACTAGGTAACGTAAGATTCAGCT, the PBM binding z-score is 0.795 in test [1]; 0.885 in [2]; 1.46 in test [3]; 1.44 in test [4]; 0.16 in test [5]; 0.591 in test [6]. In addition, the PBM binding z-score in test [7] is -0.0944; in [8], 0.363; in [9], 0.294.
Take TCTTCTAGATCAAGCAGGTTAAGAAAGCCTGAGT: the PBM binding z-score in [1] was 0.111; in test [2] it was 0.248; in [3], -0.0717; in [4] it was 0.841; in [5], 0.526; in [6], 0.295. In addition, the PBM binding z-score is -0.392 in [7], 0.623 in test [8] and 0.0619 in test [9].
In the case of CATACAGGGTCAGCTAGGCCAGAGTGGGGACGGC, the PBM binding z-score in test [1] was found to be 3.76; in test [2], 4.58; in test [3], 4.75; in test [4] it was 1.4; in test [5], 4.23; in [6], 3.12. Moreover, the PBM binding z-score was 1.52 in test [7], 4.01 in [8] and 1.59 in [9].
Regarding TCTTGTAGATCAAGTAGGTTAAGAAAGCCTGAGT, the PBM binding z-score in test [1] was 0.305; in test [2] it was 0.0366; in test [3], -0.106; in [4], 0.547; in test [5], 0.304; in test [6], 0.372. The values for the PBM binding z-score in test [7], in test [8] and in [9] were -0.238, 0.698 and 0.191, respectively.
On to TGCATGAGGTTAAAGATCAGGGAACGTGGCGTCG, for which the PBM binding z-score in [1] was 1.02; in [2], 2.55; in test [3] it was 1.33; in [4], 1.43; in [5] it was 3.68; in test [6], 2.71. The PBM binding z-score came out at 0.949 in [7], 2.1 in test [8] and 1.11 in test [9].
In the case of CCTGCTAGGTCATGGTCAGCTGATCTACAGTATG, the PBM binding z-score in [1] was found to be 3.13; in test [2], 3.97; in [3] it was 4.53; in test [4], 1.96; in test [5], 3.2; in test [6], 3.17. The PBM binding z-score in [7] stood at 1.23; in test [8] it was 1.95; in test [9], 0.608.
For the sequence GATACAGGGTCAAGGCCAAAGTACGCGTATTGAT, the PBM binding z-score is 3.82 in test [1]; 5.66 in [2]; 5.29 in test [3]; 2.45 in test [4]; 6.07 in test [5]; 3.76 in [6]. The PBM binding z-score in test [7] came to 1.43; in [8], 4.44; in test [9], 2.52.
Regarding ATCTCTAGGTAACCAAGTTTAGTGAATGCCGAAC, the PBM binding z-score is 0.287 in test [1]; 0.383 in [2]; 0.348 in [3]; 0.384 in test [4]; 0.298 in test [5]; 0.78 in [6]. For the same sequence, the results for the PBM binding z-score in [7], in [8] and in [9] were 0.672, 1.55 and 0.855, respectively.
